PubChem BioAssay (Tox21)
Records with an inconclusive call do not appear. Where a call stands in place of a potency, no number is given. Calls of active or inactive are those of the source. Calls follow the shape of the dose curve; as a rule, active = well fitted cell-killing curve with a large enough effect in the repeat runs; inconclusive = weak or mixed curves; inactive = no such curve, though single readings can be large or run the other way.

Assay: qHTS assay for identifying genotoxic compounds that show differential cytotoxicity against isogenic chicken DT40 cell lines with known DNA damage response pathways - Rad54/Ku70 mutant cell line (AID 743015); also: nearly all actives have a fitted effect of over 60% in size
Details: DT40 Rad54/Ku70 mutant viability, CellTiter-Glo, 40 h; series mostly up to 66.8 µM
From the text: National Center for Advancing Translational Sciences [NCATS]
NIH Chemical Genomics Center [NCGC]
U.S. Environmental Protection Agency [EPA]
National Institutes of Environmental Health Sciences [NIEHS]
National Toxicology Program [NTP]
U.S. Food and Drug Administration [FDA]
DNA repair pathways play a critical role in cellular homeostasis by repairing DNA damage induced by endogenous processes and xenobiotics. Isogenic chicken DT40 cell lines deficient in different DNA repair pathways can be used to identify genotoxic compounds and aid in characterizing the nature of the DNA damage induced. Two DNA repair-deficient cell lines with disrupted genes, Rad54/Ku70 or Rev3, were used to screen the Tox21 10K compound library. Possible genotoxicity was based on the presence of a significant increase in cytotoxicity in one or more of the DNA repair-deficient cell lines compared to that observed in the parental DNA repair-proficient cell line. CellTiter Glo viability assay (Promega, Madison, WI) was used to measure cell viability in these cells after compound treatment. This assay includes the data from the Rad54/Ku70 mutant cell line.
Tox21 Assay Protocol Summary:
300 DT40 mutant cells in 5 uL/well were dispensed into white, solid-bottom 1536-well plates using a Multidrop Combi (ThermoFisher Scientific, Waltham, MA) dispenser. After the assay plates were incubated at 37 C/5% CO2 for approximately 0.5 hour, 23 nL of compounds dissolved in DMSO, positive controls or DMSO only was transferred into the assay plate by a pintool work station (Kalypsys, San Diego, CA). The assay plates were incubated at 37 C/5% CO2 for 40 hours. After 5 uL per well of CellTiter-Glo reagent was added into each well of the assay plates, the plates were incubated for 30 min at room temperature and the luminescence intensity of the plates was measured using a ViewLux (PerkinElmer, Shelton, CT) plate reader.
Potency is read from the fitted curve at half-maximal effect.

Which Potency does the source give for `O=[N+]([O-])c1ccc(Oc2ccc([N+](=O)[O-])cc2)cc1` here?
Its Potency is “inactive”.

For `C=CC(=O)OCCCCCC`, which Potency is on record?
Its Potency is “inactive”.

Which Potency does the source give for `Cc1cc(C)cc(OCC2CNC(=O)O2)c1` (stereo not given) here?
The Potency was “inactive”.

For `COC(=O)c1ccc(C(=O)OC)c(C(=O)OC)c1`, which Potency is on record?
The Potency was “inactive”.

Which Potency does the source give for `CN(C)C(=O)Nc1ccccc1` here?
The Potency was “inactive”.

Which Potency does the source give for `CN(C)C(=O)C(CCN1CCC(O)(c2ccc(Cl)cc2)CC1)(c1ccccc1)c1ccccc1` here?
The Potency was 10.6 µM (active).

For `N#CCc1ccccc1[N+](=O)[O-]`, which Potency is on record?
The Potency was “inactive”.

For `OC/C=C/c1ccccc1`, which Potency is on record?
Its Potency is “inactive”.

With `CN1[C@@H]2CC[C@H]1CC(NC(=O)n1c(=O)[nH]c3ccccc31)C2` (stereo not given in full) as the compound, how does the Potency read?
Its Potency is “inactive”.

For `CCN(CC)C(=O)c1ccc(O)c(OC)c1`, which Potency is on record?
Its Potency is “inactive”.

With `CSc1ccc(C=O)cc1` as the compound, how does the Potency read?
The Potency was “inactive”.

With `COC(=O)CCCC(=O)O` as the compound, how does the Potency read?
The Potency was “inactive”.

With `CC(C)COC(=O)C(C)C` as the compound, how does the Potency read?
Its Potency is “inactive”.

For `C=CCn1c(=O)n([C@@H]2O[C@H](CO)[C@@H](O)[C@H]2O)c2nc(N)[nH]c(=O)c21`, which Potency is on record?
The Potency was “inactive”.

With `CCCCNc1ccccc1` as the compound, how does the Potency read?
The Potency was “inactive”.

With `NC(=O)c1c(Cl)cccc1Cl` as the compound, how does the Potency read?
Its Potency is “inactive”.

For `CCCCCCCCCCCCCCCCCC(=O)OCCCCCCCCCCCCCC(C)C`, which Potency is on record?
The Potency was “inactive”.

For `CC(C)(O)c1ccccc1`, which Potency is on record?
Its Potency is “inactive”.

With `Nc1[nH]c(=O)ncc1F` as the compound, how does the Potency read?
The Potency was “inactive”.

With `c1ccc(SCCSc2ccccc2)cc1` as the compound, how does the Potency read?
Its Potency is “inactive”.

Which Potency does the source give for `Nc1nc2c(ncn2CCC(CO)CO)c(=O)[nH]1` here?
Its Potency is 5.96 µM (active).

For `c1ccc(CCCc2ccccn2)cc1`, which Potency is on record?
The Potency was “inactive”.

For `C#CC(O)C(CC)CCCC` (stereo not given), which Potency is on record?
Its Potency is “inactive”.

For `CNc1ncnc2nc[nH]c12`, which Potency is on record?
Its Potency is “inactive”.

Which Potency does the source give for `CO[Si](CCCNCCC[Si](OC)(OC)OC)(OC)OC` here?
Its Potency is “inactive”.

Which Potency does the source give for `CCCCCCCCCCCCCCCCCCOCC(O)CO` (stereo not given) here?
Its Potency is “inactive”.

With `CC(C)CCOC(=O)CC(C)C` as the compound, how does the Potency read?
The Potency was “inactive”.

For `NC(=O)c1ncn([C@@H]2O[C@H](CO)[C@@H](O)[C@H]2O)c1N`, which Potency is on record?
The Potency was “inactive”.

With `O=C(O)Cc1cc(I)c(Oc2cc(I)c(O)c(I)c2)c(I)c1` as the compound, how does the Potency read?
The Potency was “inactive”.

Which Potency does the source give for `c1cc(CN2CCCCC2)cc(OCCCNc2nc3ccccc3s2)c1` here?
Its Potency is 23.7 µM (active).

For `COc1cccc(OC)c1`, which Potency is on record?
The Potency was “inactive”.

Which Potency does the source give for `COC(=O)CCCCCCCCC(=O)OC` here?
The Potency was “inactive”.

Which Potency does the source give for `CC1CCN(CCCC(=O)c2ccc(F)cc2)CC1` here?
The Potency was 7.5 µM (active).

Which Potency does the source give for `Nc1cc(C(Cl)=C(Cl)Cl)c(S(N)(=O)=O)cc1S(N)(=O)=O` here?
Its Potency is “inactive”.

Which Potency does the source give for `CC(C)CCCCCCN` here?
Its Potency is “inactive”.

For `CC(C)CCCC(C)CCCC(C)CCCCC(C)CCCC(C)CCCC(C)C` (stereo not given), which Potency is on record?
Its Potency is “inactive”.

For `CCC(C)(C)C1CCC(OC)CC1` (stereo not given), which Potency is on record?
The Potency was “inactive”.

For `CCCC=O`, which Potency is on record?
Its Potency is “inactive”.

With `FC(F)(F)C(F)(F)C(F)(F)C(F)(F)C(F)(F)C(F)(F)C(F)(F)C(F)(F)C(F)(F)C(F)(F)F` as the compound, how does the activity change, negative = cytotoxicity read?
Its activity change, negative = cytotoxicity is 4.69% [at 8.55 µM] (inactive).

For `NCC[C@H](O)C(=O)N[C@@H]1C[C@H](N)[C@@H](O[C@H]2O[C@H](CN)[C@@H](O)[C@H](O)[C@H]2O)[C@H](O)[C@H]1O[C@H]1O[C@H](CO)[C@@H](O)[C@H](N)[C@H]1O`, which Potency is on record?
The Potency was “inactive”.
